This is an account of results in PubChem BioAssay (NCI).

Test systems include NCI-H23 lung; NCI-H226 lung; NCI-H322M lung; HOP-62 NSCLC; NCI-H460 lung; HOP-92 NSCLC; NCI-H522 lung; A549/ATCC NSCLC; 786-0 renal; COLO 205 colon; DU-145 prostate; K-562 leukemia; MALME-3M melanoma; MDA-MB-231 breast; RXF 393 renal; SF-268 CNS; SF-295 CNS; SF-539 CNS; UACC-257 melanoma; M14 melanoma.
Common to all, as to test: NCI-60 one-dose screen, 48 h (100 = growth as untreated, 0 = no growth, -100 = all killed)
Holding throughout (conditions): 10 µM unless noted

The panel holds about 83,000 compounds, 20% with a hit somewhere; the sample as a whole holds those more often.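 Cells were grown in 96-well plates and exposed to the test compound at a single concentration for 48 hours; results are reported as percent growth, with values below 10 considered active.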 Unmarked numbers belong to inactive results. The source made the active and inactive calls.

Turning to `Cc1cn(C)cn1`, the growth was 97.7% with NCI-H23 lung; 108% in the assay on NCI-H226 lung; 116% in the assay with NCI-H322M lung; 111% with HOP-62 NSCLC; 106% in the assay with NCI-H460 lung; 81.8% with HOP-92 NSCLC. Also, the growth is 89.3% in the assay with NCI-H522 lung; 94.2% with A549/ATCC NSCLC; 97.9% in the assay on 786-0 renal; 125% with COLO 205 colon; 107% with DU-145 prostate; 106% in the assay with K-562 leukemia. For the same molecule, the growth with MALME-3M melanoma is 96.1%; with MDA-MB-231 breast, 112%; with RXF 393 renal, 117%; with SF-268 CNS, 106%; in the assay on SF-295 CNS, 105%; in the assay on SF-539 CNS, 110%. Besides, the growth in the assay on UACC-257 melanoma was 90.2%; with M14 melanoma, 103%.
As for `CCN(CC)C(=O)CC1=C(C)/C(=C/c2[nH]c(-c3ccc[nH]3)cc2OC)N=C1C`, the growth in the assay on NCI-H23 lung was 34%; in the assay with NCI-H226 lung, 20%; in the assay with NCI-H322M lung, 37.1%; in the assay on HOP-62 NSCLC, 33.1%; in the assay with NCI-H460 lung, 9.17% (active); in the assay on HOP-92 NSCLC, -14.8% (active). In addition, the growth with NCI-H522 lung was 10.1%; in the assay on A549/ATCC NSCLC it was 4.73% (active); in the assay with 786-0 renal, -13.3% (active); with COLO 205 colon it was 15.9%; in the assay with DU-145 prostate, 34.8%; in the assay on K-562 leukemia it was 6.08% (active). For the same molecule, the growth in the assay on MALME-3M melanoma was 1.07% (active); in the assay with MDA-MB-231 breast it was -0.929% (active); in the assay on RXF 393 renal, 35.9%; in the assay on SF-268 CNS it was 21.7%; in the assay with SF-295 CNS, -51.6% (active); in the assay with SF-539 CNS, 20.6%. The values for the growth with UACC-257 melanoma and in the assay with M14 melanoma were 5.68% (active) and -55.8% (active), respectively.
`COc1ccc(C(=O)Nc2ncc(Cc3ccc(Cl)cc3)s2)cc1`: the growth is 30.5% in the assay with NCI-H23 lung; 41.7% in the assay with NCI-H226 lung; 35.7% with NCI-H322M lung; 21.2% in the assay on HOP-62 NSCLC; 5.09% (active) in the assay with NCI-H460 lung; 41.4% in the assay on HOP-92 NSCLC. Also, the growth was -16.3% (active) in the assay with NCI-H522 lung; 17.7% in the assay with A549/ATCC NSCLC; 17.6% with 786-0 renal; -2.86% (active) with COLO 205 colon; 12.6% in the assay on DU-145 prostate; 7.71% (active) in the assay with K-562 leukemia. Besides, the growth in the assay with MALME-3M melanoma was 57.2%; in the assay with MDA-MB-231 breast, 31.3%; in the assay on RXF 393 renal, 3.43% (active); in the assay on SF-268 CNS, 44.8%; in the assay with SF-295 CNS, 1.3% (active); in the assay with SF-539 CNS, -22.9% (active). In addition, the growth with UACC-257 melanoma is 46.8%; in the assay on M14 melanoma, -29.4% (active).
In the case of `Cc1ccc(C)c2c1sc1nc(N3CCOCC3)c(C#N)c(=O)n12`, the growth is 76.1% in the assay with NCI-H23 lung; 89.6% with NCI-H226 lung; 107% in the assay with NCI-H322M lung; 94.2% with HOP-62 NSCLC; 94.9% in the assay on NCI-H460 lung; 71.7% with HOP-92 NSCLC. The growth with NCI-H522 lung was 94.8%; with A549/ATCC NSCLC it was 98.4%; with 786-0 renal, 104%; with COLO 205 colon, 104%; in the assay on DU-145 prostate, 103%; with K-562 leukemia, 151%. Further, the growth is 97.1% in the assay on MALME-3M melanoma; 92% with MDA-MB-231 breast; 114% in the assay with RXF 393 renal; 88% with SF-268 CNS; 61.7% with SF-295 CNS; 96.4% in the assay with SF-539 CNS. Further, the growth was 112% with UACC-257 melanoma and 92.9% with M14 melanoma.
With `CCC(C)(C)c1ccc(Nc2ccc(Nc3ccc(C(C)(C)CC)cc3)cc2)cc1`, the growth in the assay on NCI-H23 lung was 83.1%; in the assay on NCI-H226 lung, 93%; in the assay on NCI-H322M lung it was 105%; in the assay on HOP-62 NSCLC, 89.3%; in the assay with NCI-H460 lung it was 99.1%; with HOP-92 NSCLC, 51.1%. Also, the growth in the assay on NCI-H522 lung is 79.9%; in the assay with A549/ATCC NSCLC, 90.4%; with 786-0 renal, 84.4%; with COLO 205 colon, 84.7%; with DU-145 prostate it was 93.8%; with K-562 leukemia, 80.4%. Further, the growth with MALME-3M melanoma was 97.4%; in the assay with MDA-MB-231 breast, 93.5%; in the assay with RXF 393 renal it was 83.4%; with SF-268 CNS it was 98.6%; in the assay on SF-295 CNS it was 102%; in the assay with SF-539 CNS, 102%. Moreover, the values for the growth in the assay with UACC-257 melanoma and in the assay with M14 melanoma were 80.3% and 92.5%, respectively.
Take `CNCC[C@H](Oc1cccc2ccccc12)c1cccs1`: the growth in the assay with NCI-H23 lung is 80.6%; with NCI-H226 lung, 96.7%; in the assay on NCI-H322M lung it was 98.2%; with HOP-62 NSCLC, 128%; in the assay with NCI-H460 lung, 104%; in the assay on HOP-92 NSCLC, 52.5%. Further, the growth in the assay on NCI-H522 lung was 81.4%; in the assay on A549/ATCC NSCLC it was 96.4%; in the assay with 786-0 renal it was 82.9%; in the assay with COLO 205 colon, 102%; with DU-145 prostate, 115%; in the assay on K-562 leukemia, 54.7%. Moreover, the growth in the assay on MALME-3M melanoma is 113%; with MDA-MB-231 breast, 7.37% (active); in the assay on RXF 393 renal, 72.3%; in the assay on SF-268 CNS, 88.2%; in the assay with SF-295 CNS, 94.1%; with SF-539 CNS, 97.5%. The figures for the growth with UACC-257 melanoma and in the assay with M14 melanoma were 90.1% and 104%, respectively.
On to `CN(C)C1CN(C(=O)c2cc(-c3ccc4ncnc(N5CCc6cc(F)c(Cl)cc65)c4c3)cnc2N)C1`, for which the growth is 23.9% with NCI-H23 lung; 30.7% in the assay with NCI-H226 lung; 5.68% (active) in the assay with NCI-H322M lung; 16.5% with HOP-62 NSCLC; 12.7% with NCI-H460 lung; -15% (active) in the assay on HOP-92 NSCLC. The growth with NCI-H522 lung is 16.3%; with A549/ATCC NSCLC it was 6.53% (active); with 786-0 renal it was 7.47% (active); with COLO 205 colon it was 20.4%; in the assay with DU-145 prostate it was 9.86% (active); in the assay with K-562 leukemia, 23.8%. Moreover, the growth in the assay with MALME-3M melanoma is -21.2% (active); in the assay with MDA-MB-231 breast, 27.8%; in the assay on RXF 393 renal it was -32% (active); with SF-268 CNS, 18.4%; with SF-295 CNS, 8.16% (active); with SF-539 CNS, -1.35% (active). Further, the values for the growth in the assay on UACC-257 melanoma and in the assay with M14 melanoma were 16.4% and 9.34% (active), respectively.
